Assay results as given in PubChem BioAssay (NCATS).
Records with an inconclusive call do not appear. The source made the active and inactive calls. Calls follow the shape of the dose curve; as a rule, active = well fitted curve in the direction sought with a large enough effect; inconclusive = small, poorly fitted or top-dose-only effect, or another doubt; inactive = no such curve, though single readings can be large; an effect the other way counts as inactive or inconclusive.

Assays:
[1] = HEK293 18hr Apoptosis Induction qHTS against the NCATS CANVASS Library (AID 1347357); also: potency is read from the fitted curve at half-maximal effect
Outline: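 Luminescent caspase-3/7 signal is measured in HEK293 cells exposed for 18 hours to an 11-point concentration series; doxorubicin serves as the plate control.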

[2] = HPAF-II 12hr Apoptosis Induction qHTS against the NCATS CANVASS Library (AID 1347358)
Outline: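 HPAF-II cells (500/well, DMEM + 10% FBS) were exposed to compounds for 12 hours at 37 degrees C. Caspase-3/7 activity was then read by Caspase-Glo 3/7 luminescence after 15 min at room temperature.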

[3] = HEK293 24hr Apoptosis Induction qHTS against the NCATS CANVASS Library (AID 1347359)
Outline: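 HEK293 cells (500/well, DMEM + 10% FBS) were exposed to compounds in an 11-point series for 24 hours at 37 degrees C, then caspase-3/7 activity was read by Caspase-Glo DEVD luciferase luminescence after 15 min.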

[4] = HPAF-II 18hr Apoptosis Induction qHTS against the NCATS CANVASS Library (AID 1347360)
Outline: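 Apoptosis was scored as caspase-3/7 activity in HPAF-II pancreatic cancer cells treated 18 hours with an 11-point concentration series.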

[5] = HEK293 12hr Apoptosis Induction qHTS against the NCATS CANVASS Library (AID 1347361)
Outline: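 Apoptosis in HEK293 was scored as caspase-3/7 luminescence following 12 h treatment with a compound concentration series in qHTS format.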

[6] = biological target: Luciferin 4-monooxygenase (Photinus pyralis) (UniProt P08659); assay: Firefly luciferase counterscreen qHTS: Assay Interference Panel against the NCATS CANVASS Library (AID 1347363); also: series mostly up to about 57 µM
Outline: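 Purified P. pyralis luciferase was added to compounds (11-point series) preincubated 15 min at room temperature with substrate containing 0.013 mM D-luciferin and 0.013 mM ATP; luminescence was read after 5 min.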

[7] = KB-3-1 Cancer Cell Toxicity qHTS against the NCATS CANVASS Library (AID 1347366); also: nearly all actives have a fitted effect of over 75% in size; also: potency is read from the fitted curve at half-maximal effect
Outline: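 Seed KB-3-1 cells at 500/well in DMEM with 10% FBS, add compounds, incubate 72 hr at 37C and 5% CO2, then add CellTiter-Glo and read luminescence after 10 minutes.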

[8] = qHTS for ATAD5 Agonist screened against the NCATS CANVASS Library (AID 1347367);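 also: luciferase reporter driven by ATAD5 which rises upon DNA damage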
Outline: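 Step one plated reporter cells and let them acclimate 5hr. Step two pinned compounds with MMS as positive and 0.46% DMSO as negative control. After 16hr incubation, fluorescence viability then luminescence were read.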

[9] = qHTS for ATAD5 Antagonist screened against the NCATS CANVASS Library (AID 1347370); also: nearly all actives have a fitted effect of over 65% in size; also: potency is read from the fitted curve at half-maximal effect
Outline: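 HEK293T cells with a stably integrated ATAD5-controlled luciferase reporter were exposed to compounds (11-pt) alongside 10 uM 5-fluorouridine as ATAD5 stabilizer for 16hr at 37C. Viability was read by CellTiter-Fluor fluorescence, then ATAD5 by luminescence.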

[10] = J3T Cancer Cell Toxicity qHTS against the NCATS CANVASS Library (AID 1347371); also: potency is read from the fitted curve at half-maximal effect
Outline: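 J3T dog glioma cells (500 cells/well) were exposed to compounds in an 11-point series for 72 hr at 37C, 5% CO2. Cytotoxicity was read as ATP content by CellTiterGlo luminescence.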

[11] = biological target: Nuclear receptor subfamily 1 group I member 3 (Homo sapiens) (UniProt Q14994); assay: qHTS for Constitutive Androstane Receptor (CAR) Antagonist screened against the NCATS CANVASS Library (AID 1347372); also: potency is read from the fitted curve at half-maximal effect
Outline: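 HepG2 cells stably carrying hCAR and a CYP2B6-2.2kb luciferase reporter were exposed to compounds plus 50 nM CITCO for 24hr at 37C. CAR activity was read by ONE-Glo luminescence, with viability measured first by CellTiter-Fluor.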

[12] = qHTS for Hypoxia signaling pathway (HIF-1) agonists against the NCATS CANVASS Library (AID 1347375)
Outline: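 HRE-bla ME-180 cells (beta-lactamase reporter under hypoxia responsive element) in 0.5% dialyzed FBS medium, 5 h at 37C, then compound 17 h, 11-point qHTS series. CCF4-AM FRET substrate 2 h RT; 460/530 nm emission read.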

[13] = 10-beta competent E. coli microbial cell viability qHTS against the NCATS CANVASS Library (AID 1347376); also: series mostly up to about 46 µM
Outline: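 10-beta competent E. coli (0.9 OD culture diluted to 0.2 OD) exposed to compounds in an 11-point qHTS series, incubated overnight at 37C, 5% CO2. Viability read as ATP by BacTiter-Glo luminescence after 20 min at room temperature.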

[14] = qHTS for Inflammasome Signaling Inhibitors: IL-1-beta AlphaLISA screen against the NCATS CANVASS Library (AID 1347379);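 also: human THP-1 cells primed with LPS then triggered with ATP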
Outline: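 Human THP-1 cells were pretreated 1 hr at 37 °C with compounds (up to 57.5 uM final), then stimulated with LPS (250 ng/mL final) and ATP (1.25 mM final). Secreted IL-1B was read by AlphaLISA after 16 hr.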

[15] = Inflammasome Signaling qHTS Counterscreen: IL-1-beta AlphaLISA counterscreen against the NCATS CANVASS Library (AID 1347381);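 also: cell-free check with purified IL-1β in medium and no THP-1 cells; series mostly up to about 57 µM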
Outline: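 To flag interference with the AlphaLISA read-out, a known amount of purified IL-1-beta (4 pg) replaced cell supernatant. Detection used anti-IL-1-beta acceptor beads, biotinylated antibody and streptavidin donor beads at room temperature.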

[16] = Cytotoxicity qHTS for assessment of Hepg2 cells membrane integrity screened against the NCATS CANVASS Library (AID 1347387)
Outline: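 HepG2 cells (2000/well) attached overnight at 37C, then received compounds in an 11-point series at 0.59 nM - 46 uM final for 5 hr. LDH release was detected fluorometrically (ex 560/em 590 nm) with CytoTox-ONE reagent after 10 min at room temperature.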

[17] = qHTS for activators of dead-cell proteases activity screened against the NCATS CANVASS Library (AID 1347392);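 also: luminescence from protease leaking out of membrane-damaged cells cleaving impermeant substrate; rising signal means more cytotoxicity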; also: potency is read from the fitted curve at half-maximal effect
Outline: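 HepG2 cells (2000/well) attached 18 h at 37C, then exposed 5 h to compounds (11-point qHTS). Dead-cell protease activity read as luminescence from cell-impermeant AAF-aminoluciferin substrate after 15 min at room temperature.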

[18] = Viability qHTS for inhibitors of the SERCaMP assay screened against the NCATS CANVASS Library (AID 1347400); also: nearly all actives have a fitted effect of over 70% in size; also: potency is read from the fitted curve at half-maximal effect
Outline: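 SH-SY5Y-GLuc SERCaMP MJH297-derived cells (1000 cells/well) were pre-incubated 4 h at 37C, then exposed to compounds for 48 h. Viability was read as CellTiter-Glo luminescence; bortezomib served as positive control.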

[19] = test system: NAD(P)H diaphorase (Clostridium kluyveri); assay: Diaphorse counterscreen qHTS: Assay Interference Panel against the NCATS CANVASS Library (AID 1347362)
Outline: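 Clostridium kluyveri diaphorase in PBS with 0.01% Tween-20 was preincubated 15 min at room temperature in the dark with compounds (11-point series). Resorufin fluorescence (ex 525/20, em 598/25) was read 5 min after adding resazurin/NADH.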

[20] = biological target: Nuclear receptor subfamily 1 group I member 3 (Homo sapiens) (UniProt Q14994); assay: qHTS for Constitutive Androstane Receptor (CAR) Agonist screened against the NCATS CANVASS Library (AID 1347373);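 also: every well also contained 1.5 µM PK11195 alongside the test compound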
Outline: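 HepG2 cells stably expressing hCAR and a CYP2B6-2.2kb luciferase reporter were treated for 24hr at 37C with compounds (11-point qHTS) in the presence of 1.5uM PK11195. Reporter activation was read by ONE-Glo luminescence.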

Measured: Potency

Chain of Nuclear receptor subfamily 1 group I member 3 (Homo sapiens) (Q14994 whole entry, looked up): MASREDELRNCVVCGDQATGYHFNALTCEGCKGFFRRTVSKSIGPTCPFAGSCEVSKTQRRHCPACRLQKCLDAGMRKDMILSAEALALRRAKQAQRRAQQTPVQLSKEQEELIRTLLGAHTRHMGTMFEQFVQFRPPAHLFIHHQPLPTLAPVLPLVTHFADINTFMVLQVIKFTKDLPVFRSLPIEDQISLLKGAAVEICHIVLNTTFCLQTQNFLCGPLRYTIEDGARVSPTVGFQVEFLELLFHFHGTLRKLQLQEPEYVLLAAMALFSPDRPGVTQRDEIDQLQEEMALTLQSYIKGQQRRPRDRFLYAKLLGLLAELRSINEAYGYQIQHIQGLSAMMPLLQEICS
Chain of Luciferin 4-monooxygenase (Photinus pyralis) (P08659 whole entry, looked up): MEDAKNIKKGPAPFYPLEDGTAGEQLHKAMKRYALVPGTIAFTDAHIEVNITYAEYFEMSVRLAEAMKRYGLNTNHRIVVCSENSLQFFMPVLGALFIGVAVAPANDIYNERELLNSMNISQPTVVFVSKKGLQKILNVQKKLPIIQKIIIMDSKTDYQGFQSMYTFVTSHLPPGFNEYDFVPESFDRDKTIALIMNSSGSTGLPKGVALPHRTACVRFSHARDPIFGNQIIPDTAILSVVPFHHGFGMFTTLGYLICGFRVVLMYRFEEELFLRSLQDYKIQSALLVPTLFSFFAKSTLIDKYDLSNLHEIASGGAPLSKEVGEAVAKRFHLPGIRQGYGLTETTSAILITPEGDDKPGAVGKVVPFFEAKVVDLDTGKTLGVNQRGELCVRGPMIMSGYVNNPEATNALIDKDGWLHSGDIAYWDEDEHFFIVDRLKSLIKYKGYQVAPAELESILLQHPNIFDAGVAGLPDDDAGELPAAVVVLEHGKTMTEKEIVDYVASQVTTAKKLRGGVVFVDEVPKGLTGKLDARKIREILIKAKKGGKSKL

CC(C)=CCC/C(C)=C/Cc1cc([C@@H]2CC(=O)c3c(cc(O)c(CC=C(C)C)c3O)O2)ccc1O
not listed: [19] | [20]
inactive: all other assays above

CC1(C)CC[C@]2(CO)CC[C@]3(C)C(=CCC4[C@@]5(C)CC[C@H](O)C(C)(C)C5CC[C@]43C)C2C1 (stereo partly specified)
inactive: all assays above

C/C1=C/[C@@H](C)[C@H](O)[C@@H](O)/C=C/CC/C=C/C(=O)O[C@@H]1[C@H](C)C(=O)/C=C/CC1CC(=O)NC(=O)C1
active: [11] 2.09 µM | [18] 3.03 µM
not listed: [9] | [10]
inactive: all other assays above

C=C[C@](Cl)(CBr)CCC=C(C)C
not listed: [13] | [14]
inactive: all other assays above

C/C(=C\[C@H](C)C(=O)C[C@H](O)CC1CC(=O)NC(=O)C1)[C@@H]1OC(=O)CCCC/C=C/C[C@@H](O)[C@@H]1C
active: [7] 14.8 µM | [9] 8.31 µM | [11] 13.2 µM
not listed: [10] | [14] | [18]
inactive: all other assays above

CC(C)=CC[C@H]1C[C@@]2(CC=C(C)C)C(=O)[C@](CC=C(C)C)(C(=O)C(C(=O)c3ccccc3)=C2O)C1(C)C
not listed: [7] | [9] | [10] | [14]
inactive: all other assays above

C/C=C/C(=O)C1(O)CC2CC(C(=O)O)CC(C)C2C1C1=C2C(=O)NC(=O)C2=C(CCCCC)C(C)O1 (stereo unspecified)
active: [9] 16.6 µM | [10] 20.9 µM | [14] 19.3 µM
not listed: [7] | [16] | [17] | [18]
inactive: all other assays above

C/C=C(/CO)C(=O)O[C@@H]1[C@H](O)[C@@H](C(=O)OC)O[C@@H]2C[C@H]3OC(n4cnc5c(N)ncnc54)[C@H](OC)[C@H]3O[C@@]12O (stereo partly specified)
inactive: all assays above

CO/C=C/C(=O)c1cc2cnc3c(N)cc(=NC(=O)C(C)C)c([nH]1)c23
active: [7] 0.59 µM | [9] 0.741 µM | [10] 0.743 µM | [11] 0.295 µM | [14] 0.968 µM | [17] 23.4 µM | [18] 0.381 µM
not listed: [2] | [4] | [12] | [16]
inactive: all other assays above

COC1C(C)OC(OCC23C[C@@H]4[C@H](C)CC[C@H]4C4(C=O)CC2C=C(C(C)C)C34C(=O)O)[C@@H](O)[C@H]1O (stereo partly specified)
inactive: all assays above

C/C=C1/CN2C3CC1C1C=CC(=O)N4c5ccccc5[C@@]3(C[C@@H]2C2=C[C@H]3C5CC6N(CC[C@@]67c6ccccc6N(C2=O)[C@@H]37)C/C5=C/C)[C@H]14 (stereo partly specified)
active: [1] 26.4 µM | [7] 10.5 µM | [9] 5.24 µM | [10] 20.9 µM | [14] 12.2 µM | [18] 19.1 µM
not listed: [2] | [3] | [4] | [5] | [11]
inactive: all other assays above

COC(=O)C1=C[C@]23C[C@@H](C)CC[C@@H]2[C@@]2(C)CC[C@@H](C(C)C)[C@@](O)(O3)[C@@H]12
not listed: [1] | [3] | [5]
inactive: all other assays above
